# Screen size: about 200,000 compounds; about 18,000 (9%) were called active. For the sample, actives were picked, then their nearest neighbours and some compounds at random. Unmarked numbers belong to inactive results. Cut-off read from the data, not from the text of the source: active = inhibition above about 50%; inactive = the rest.
# Test: Leishmania major promastigote growth inhibition, primary screen (AID 1063);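 note: promastigotes grown with compound for 44 hours at 28 °C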
# Conditions: Leishmania major promastigotes, resazurin fluorescence viability; at 10 µM; hits give high values
row,SMILES,inhibition
1,O=C(NCCCN1CCCCCC1)c1ccc(N2CCCC2=O)cc1,0.31%
2,C=CCn1c(N)c(C(=O)OCC(C)C)c2nc3ccccc3nc21,61% (active)
3,COC(=O)C(C(=O)Nc1cccc(Cl)c1C)C1CCCC1 (centres undefined),-0.21%
4,Fc1ccc(Cn2nnnc2C(c2cccs2)N2CCCCCC2)cc1 (centres undefined),5.18%
5,O=C(O)/C=C/C(=O)NNc1ccc([N+](=O)[O-])cc1,-9.99%
6,COc1ccc2nc(/N=C(\N)NC(=O)Nc3ccccc3)nc(C)c2c1,99.9% (active)
7,Cc1cc(C)nc(N/N=C/c2c(C)oc3ccccc23)n1,3.92%
8,CC(CNc1ccc([N+](=O)[O-])c2cccnc12)Nc1c([N+](=O)[O-])cc(C(F)(F)F)cc1[N+](=O)[O-] (centres undefined),76.9% (active)
9,Cc1ccc(S(=O)(=O)N(C)C)cc1NC(=O)c1ccccc1Br,-1.67%
10,O=C(Nc1ccccc1)N1CCN(Cc2ccccc2)CC1,-1.08%
11,O=C(CCN1C(=O)C2C3C=CC(C3)C2C1=O)Oc1ccc2ccccc2c1 (centres undefined),24%
12,O=[N+]([O-])c1ccc(NCCCN2CCOCC2)c(Cl)c1,90.3% (active)
13,COc1cc(COCC(O)CN2CCN(Cc3ccc4c(c3)OCO4)CC2)cc(OC)c1OC (centres undefined),2.04%
14,CC1(C)C2CC=C(/C=N/NC(=O)C3CC3)C1C2 (centres undefined),99.3% (active)
15,NC(N)=N/N=C/c1ccc(Cl)c([N+](=O)[O-])c1,100% (active)
16,COC(=O)CC1=NN(c2ccccc2)C(=O)C1,-3.08%
17,O=C(Nc1nnc(-c2ccco2)o1)c1ccc(S(=O)(=O)N2CCOCC2)cc1,3.15%
18,COc1ccccc1C(=O)Nc1ccc(NC(=O)c2ccco2)c(C)c1,3.48%
19,CC1=CC(C)(C)Nc2ccc(OC(=O)C(Cc3ccccc3)N3C(=O)C4CCCCC4C3=O)cc21 (centres undefined),65.6% (active)
20,CC(C)(C)CC(C)(C)NCC(O)COCCOc1ccc(Br)cc1 (centres undefined),96.6% (active)
21,Cc1cccc(C(=O)OCC(=O)NCC(C)C)c1O,-1.6%
22,COC(=O)C1=C(C)N(C)C(=S)NC1c1ccccc1 (centres undefined),-3.63%
23,Cc1ccc(NC(=O)COc2ccc(-n3ccnc3)cc2)cc1Cl,86.5% (active)
24,Cc1ccc(C)c(-n2ccnc2SCC(N)=O)c1,-3.12%

row,SMILES,inhibition
1,S=c1[nH]nc(-c2ccccc2)n1/N=C/c1c[nH]c2ccccc12,54.7% (active)
2,COc1ccccc1CNC(=O)c1cc(=O)c2ccccc2o1,15.9%
3,Cc1c(Cl)c([N+](=O)[O-])nn1CC(=O)NCC1CCCO1 (centres undefined),-3.45%
4,O=C(O)CSc1nnc(-c2ccc3c(c2)OCO3)n1-c1ccccc1,-2.94%
5,CCOc1ccc(-n2c(SCC(=O)NC3CCS(=O)(=O)C3)nnc2-c2cccnc2)cc1 (centres undefined),-3.53%
6,Cc1cccc(-n2c(N)c(C(=O)N3CCN(C)CC3)sc2=S)c1,9.91%
7,CN(C)CCNC(CC(=O)Nc1ccc(Cl)c(Cl)c1)C(=O)O (centres undefined),-6.23%
8,Cc1ccccc1Nc1nc(N)nc(CN2CCN(c3ccccn3)CC2)n1,0.34%
9,CCn1c(SCC(=O)NCc2ccco2)nnc1-c1ccc(N)cc1,-3.78%
10,COc1ccccc1CNC(=O)C1Cc2ccccc2C(=O)O1 (centres undefined),-1.31%
11,Cc1ccc(C)c(-n2cc(CN3CCN(C(=O)c4ncn[nH]4)CC3)c(-c3ccccc3)n2)c1,-2.57%
12,C=CCN(c1ccc(C(N)=O)cc1)S(C)(=O)=O,-6.04%
13,Cc1ccccc1C(OCC(O)CN1CCCCC1CCO)c1ccccc1 (centres undefined),99.7% (active)
14,CN(C)CCCCCN(C)Cc1cc2ccccc2o1,11.6%
15,CCC(=O)N(Cc1cc2cc(OC)ccc2[nH]c1=O)c1ccccc1C,3.53%
16,COC(=O)CCNc1ccc2c(c1)OCCO2,-0.44%
17,CN(C)N(C)C(=O)C(O)(c1ccccc1)c1ccccc1,-4.98%
18,C=CCc1cccc2cc(C(=O)NC3CCCC3)c(=O)oc12,3.36%
19,O=C1c2ccccc2C(=O)N1CCC(O)C[N+](=O)[O-] (centres undefined),-0.84%
20,COc1ccc(NS(=O)(=O)c2ccc(NC(C)=O)cc2)cc1OC,-3.17%
21,C=CCn1c(N)c(S(=O)(=O)c2cccs2)c2nc3ccccc3nc21,4.67%
22,O=C(NNC(=O)c1cc2c(s1)CCCC2)c1ccccc1,78.1% (active)
23,COc1ccccc1NC(=O)CSc1nnc(C)n1CC1CCCO1 (centres undefined),-2.8%
24,O=C(C1CCN(S(=O)(=O)Cc2ccccc2)CC1)N1CCCc2ccccc21,24.6%

row,SMILES,inhibition
1,COc1ccc(C2CC(c3cccs3)Nc3nnnn32)cc1 (centres undefined),-4.3%
2,CCOC(=O)C1=C(C)NC(=O)NC1c1ccccc1 (centres undefined),-1.3%
3,C/C(=N/OC(=O)c1cccc(C(F)(F)F)c1)c1cnccn1,-8.57%
4,CCN(CC(=O)NCc1cccs1)C(=O)c1ccccc1F,35%
5,COc1cc(N/C=C2\CC(=O)NC(C)=C2C#N)cc(OC)c1OC,-6.28%
6,CCOC(=O)c1[nH]c2ccc(OC)cc2c1NC(=O)N1CCOCC1,2.48%
7,CC(C)c1csc(CN2CCC(CO)(Cc3ccccc3)CC2)n1,14.2%
8,O=C(Nc1cccc(C(F)(F)F)c1)c1ccc(N2CCNCC2)c([N+](=O)[O-])c1,100% (active)
9,COc1ccc(N2CCN(C(=O)COc3ccc4c(C)cc(=O)oc4c3)CC2)cc1,1.16%
10,Cc1ccc(S(=O)(=O)N(Cc2ccc(Cl)cc2)c2ccccc2C(=O)NCc2cccnc2)cc1,93.2% (active)
11,CC(Oc1ccc(Br)cc1Br)C(=O)NC1CCCC1 (centres undefined),-1.48%
12,N#Cc1ccc(-c2nc3cc(C#N)c(C#N)cc3nc2-c2ccccc2)cc1C#N,59% (active)
13,CCc1nnc(NC(=O)c2cccc(S(=O)(=O)N(C)c3ccc(OC)cc3)c2)s1,-0.19%
14,COc1cccc2sc(NNC(=O)c3nc4ccccc4s3)nc12,48.5%
15,O=C(NCCCN1CCOCC1)c1ccc([N+](=O)[O-])cc1[N+](=O)[O-],57.7% (active)
16,COc1ccccc1N(C)S(=O)(=O)c1ccc(Cl)c(C(=O)N2CCC(C(N)=O)CC2)c1,-3.28%
17,COc1cccc(C(=O)Oc2cc(C)[nH]c(=O)c2[N+](=O)[O-])c1,5.78%
18,COc1cc(SC)ccc1C(=O)Nc1cc(C)ccn1,25.5%
19,C=CS(=O)c1sc(Cl)c(N2CCOCC2)c1[N+](=O)[O-] (centres undefined),20.9%
20,CC(=O)C1C(c2cccc(Oc3ccccc3)c2)NC(=O)NC1(O)C(F)(F)F (centres undefined),-1.39%
21,CC(C)(C)[C@H]1C=C(C(=O)NCc2ccccc2)O[C@@H](OCc2ccc(CO)cc2)C1,20.8%
22,O=C(CN1C(=O)C2C3CCC(C3)C2C1=O)Oc1ccc2ccccc2c1 (centres undefined),7.23%
23,O=C(NCc1ccco1)C1(c2ccc(Cl)cc2)CCCC1,76.6% (active)
24,CNC(=O)COC(=O)c1cc(-c2ccc(OC)cc2)nc2ccccc12,6.03%

row,SMILES,inhibition
1,O=C(Nc1ccc(F)cc1)N1CCCC(c2nc3c(nnn3Cc3ccccc3Cl)c(=O)[nH]2)C1 (centres undefined),-7.44%
2,CCOC(=O)CN1CCC(c2ccccc2)CC1,-3.4%
3,CCc1ccccc1N1C(=O)C2C3CC(=O)C(c4ccccc43)C2C1=O (centres undefined),7.01%
4,CNC(=O)c1ccsc1NC(=O)c1ccc(S(=O)(=O)N2CCOCC2)cc1,12.3%
5,CCC(C)(C)NC(=O)CN(C(=O)CCC(=O)Nc1cc(C)ccn1)c1ccc2c(c1)OCCO2,-0.92%
6,COc1ccc(-n2c(C)cc(C(=O)CSc3nnc(-c4cccs4)o3)c2C)cc1,-4.2%
7,CCOC(=O)C1CCCN(C(=O)c2cccc(S(=O)(=O)N3CCOCC3)c2)C1 (centres undefined),-6.48%
8,O=C(c1cncc(Br)c1)N1CCN(c2ccc([N+](=O)[O-])cc2)CC1,57.2% (active)
9,Cc1cc(C(=O)N/N=C/c2ccccc2[N+](=O)[O-])c(C)o1,-4.59%
10,CC(c1ccco1)N(C(=O)COc1ccccc1[N+](=O)[O-])c1ccccn1 (centres undefined),1.39%
11,N/C(=N\OC(=O)COc1ccc([N+](=O)[O-])cc1)c1ccc(Br)cc1,-2.89%
12,CC(C)(C)NC(=O)CN1CCC(NC(=O)C23CC4CC(CC(C4)C2)C3)CC1,3.92%
13,Cn1cc(CN2CCC(C(O)CCc3ccccc3)CC2)c(-c2ccccc2F)n1 (centres undefined),-2.53%
14,COc1ccc(S(=O)(=O)N2CCN(C(=O)c3cc(C)oc3C)CC2)cc1,8.89%
15,O=C(c1ccccc1)N1CCN(C(=O)N2CCCCC2)CC1,27.4%
16,COc1ccc([N+](=O)[O-])cc1C1NN=C(c2cccc3ccccc23)S1 (centres undefined),-6.23%
17,O=C(Nc1cccc(Cl)c1N1CCOCC1)c1ccc2c(c1)OCCO2,11.1%
18,O=C(Nc1ccccc1C(=O)O)c1cc(S(=O)(=O)N2CCCCC2)cs1,-7.25%
19,C=CCN(C(=O)c1cc(C)cc(C)c1)C1(C(=O)Nc2ccccc2)CCN(C(C)C)CC1,6.23%
20,CC1(C)NC(=O)N(CCOc2cccc(Oc3ccccc3)c2)C1=O,-11.3%
21,COc1cc(/C=N/N=C(\N)c2nonc2N)cc(OC)c1OC,13.2%
22,Cc1cc(C)cc(N(CC(=O)NCCSCc2ccco2)S(C)(=O)=O)c1,-4.83%

# — PubChem BioAssay AID1063 (University of Pittsburgh Molecular Library Screening Center, 2008)
